# Screening results from PubChem.
# In the library only some 3.5% were active in any assay of this set; here they are far more common.
# TbPYK inhibitor = blocks Trypanosoma brucei pyruvate kinase. 0.12% of 410,000 active. Potency, µM (highest dose often 76.8 µM), without a hit: top-dose activity, negative = inhibition, actives largely listed as inhibitors. TbPYK enzyme, Kinase-Glo Plus ATP luminescence, 45 min; also: % is scaled to controls: 0 for no effect and ±100 for the full control effect; nearly all actives have a fitted effect of over 50% in size
#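 Readout: single end-point luminescence (Kinase-Glo Plus, 10 min). Reaction conditions were TbPYK/substrate plus 130 uM ADP, 45 min at RT, pH 7.2 TEA buffer. No-enzyme wells served as controls, and data were normalized before concentration-response fitting.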
# NS1 inh = influenza NS1 inhibition | 0.4% of 270,000 active | AID 2326 | Potency, µM (highest dose often 46.1 µM), inactives show at the top dose activity, positive = more growth; calls by dose curve; also: actives are rising curves; nearly all actives have a fitted effect of over 50% in size
#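 Compounds were scored for reversing the slow growth caused by influenza A NS1 in S. cerevisiae, measured by optical density at 600 nm. Assay medium contained 2% galactose at pH 6.0; NS1-free yeast of the same strain were the positive control.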
# Sm TGR block = blocks Schistosoma mansoni thioredoxin glutathione reductase | purified TGR, DTNB reduction, TNB absorbance 405 nm | Potency, µM (doses to about 114 µM), for inactives: at the top dose activity change, negative = inhibition, hits mostly inhibitors | 3% of 360,000 active | AID 485364; also: % is scaled to controls: 0 for no effect and ±100 for the full control effect; nearly all actives have a fitted effect of over 60% in size
#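 First, TGR (20 nM dispensed) and NADPH were mixed with compound. Second, a 15 min room-temperature incubation followed. Third, further NADPH and then DTNB were added to start the reaction. Finally, TNB absorbance was monitored kinetically.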
# FBPA Giardia inh = blocks Giardia fructose-bisphosphate aldolase activity; A8B2U2; purified Giardia FBPA; Potency, µM (highest dose often 59.6 µM), for the others: at the highest dose activity, negative = inhibition, most hits filed as inhibitors; 0.71% of 290,000 active; AID 2451; also: % is scaled to controls: 0 for no effect and ±100 for the full control effect; nearly all actives have a fitted effect of over 55% in size
#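 40 nM FBPA preincubated 10 min at RT with compound (up to 57.5 uM final), then substrate plus GAPDH/TPI/NAD/arsenate coupling and diaphorase/resazurin added. Fluorescence read after 20 min at RT, 525/598 nm.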
# LmPK inhibitor = blocks Leishmania mexicana pyruvate kinase activity | Potency, µM (top dose mostly 57.5 µM), for the others: at the top dose activity change, negative = inhibition, most hits filed as inhibitors | purified LmPK, Kinase-Glo ATP luminescence, 1 h | Q27686 | 0.37% of 290,000 active; also: % is scaled to controls: 0 for no effect and ±100 for the full control effect
# Target sequence (Q27686 whole entry, looked up): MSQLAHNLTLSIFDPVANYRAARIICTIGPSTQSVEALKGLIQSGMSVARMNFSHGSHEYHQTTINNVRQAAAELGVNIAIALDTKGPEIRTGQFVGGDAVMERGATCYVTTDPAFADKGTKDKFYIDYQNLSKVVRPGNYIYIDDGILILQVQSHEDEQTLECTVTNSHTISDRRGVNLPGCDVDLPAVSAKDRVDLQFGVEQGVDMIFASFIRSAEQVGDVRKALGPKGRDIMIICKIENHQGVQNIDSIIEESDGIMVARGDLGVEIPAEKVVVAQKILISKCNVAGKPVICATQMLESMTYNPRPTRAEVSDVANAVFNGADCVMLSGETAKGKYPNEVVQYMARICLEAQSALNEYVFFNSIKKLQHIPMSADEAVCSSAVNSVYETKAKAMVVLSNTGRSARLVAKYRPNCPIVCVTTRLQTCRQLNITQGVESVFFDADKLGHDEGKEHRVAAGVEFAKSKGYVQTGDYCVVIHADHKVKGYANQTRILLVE
#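 qHTS format; LmPK 0.1 nM; substrates PEP 0.5 mM and ADP 0.1 mM. One-hour room-temperature incubation, then coupled luciferase luminescence; 0.5 nM enzyme wells mark activation.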
# RE007 growth inh = less growth of the S. pombe RE007 Vpr strain | S. pombe RE007 Vpr strain, BacTiter-Glo ATP luminescence, 24 h | 0.21% of 360,000 active | Potency, µM (doses to about 92.2 µM), without a hit: at the highest dose activity change, negative = less growth, most hits filed as inhibitors | AID 651644; active = well fitted falling curve with a large enough effect; inconclusive = small, poorly fitted or top-dose-only effect; inactive = no such curve, though single readings can be large or run the other way; also: % is scaled to controls: 0 for no effect and ±100 for the full control effect; nearly all actives have a fitted effect of over 50% in size
#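 Fission yeast strain RE007, carrying one chromosomally integrated HIV-1 vpr copy, was seeded at OD 0.01 in PMG+AL medium with 23 nL pinned compound. After 24 h at 30 °C and 99% humidity, viability was read by BacTiter-Glo luminescence.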
# Active calls of the source: *; ? = inconclusive; / = not tested or not shown. Unless noted, calls follow the shape of the dose curve; as a rule, active = well fitted curve in the direction sought with a large enough effect; inconclusive = small, poorly fitted or top-dose-only effect, or another doubt; inactive = no such curve, though single readings can be large; an effect the other way counts as inactive or inconclusive. Potency is read from the fitted curve at half-maximal effect.
SMILES,TbPYK inhibitor,NS1 inh,Sm TGR block,FBPA Giardia inh,LmPK inhibitor,RE007 growth inh
O=C(O)C1=C[C@@H](c2ccc3c(c2)OCO3)C[C@@H](OCCCCO)O1,-7%,-2%,45µM*,-15%,9%,19%
CCOc1ccccc1NC(=O)COC(=O)COc1c(Cl)cc(Cl)c2ccc(C)nc12,5%,/,/,/,/,-3%
CCCCN(C(=O)CC1CCCC1)c1c(N)n(CCC)c(=O)[nH]c1=O,-10%,/,0.56µM*,/,/,-3%
Oc1cccc(CN2CCCCC2)c1,-2%,24%,-7%,5%,-1%,0%
CCOC(=O)NC1(Nc2ccc(C)cc2)Oc2ccccc2O1,?,10%,40µM*,-12%,4%,-14%
CCCCCCCCCCCCCCCCCC(=O)[O][Al],0%,/,/,/,/,/
C=CCn1c(SCC(=O)Nc2ccccc2C)nc2sc(C)c(C)c2c1=O,-1%,0%,-4%,1%,-2%,-2%
Cc1ccc(SC2CC(=O)N(c3ccc4c(c3)OCCO4)C2=O)cc1 (stereo not given),-20%,-57%,?,-1%,6%,?
Cc1oc(-c2ccc(Cl)cc2)[n+]([O-])c1C,2%,-166%,50µM*,3%,-4%,-20%
N=C1/C(=C\c2coc3ccc(O)cc3c2=O)C(=O)N=C2SC=CN12,-10%,6%,28µM*,-29%,-3%,4%
COC(=O)C1(Cc2cc(-c3ccc([N+](=O)[O-])cc3)no2)CCN(C(=O)OC(C)(C)C)CC1,0%,/,20µM*,/,/,-1%
COc1ccccc1/C=C/C=N/NC(=O)c1cc(-c2ccco2)[nH]n1,-6%,3%,7.1µM*,-29%,5%,0%
O=S(=O)(NCCC1=CCCCC1)c1cccc(S(=O)(=O)N2CCOCC2)c1,?,-4%,2%,-4%,6%,-28%
CCOC(=O)Nc1sc(NS(=O)(=O)c2ccccc2)nc1C,-8%,6%,50µM*,-14%,4%,18%
O=C(NCCc1ccc(O)c(O)c1)C1COc2ccccc2O1 (stereo not given),?,-3%,4.5µM*,-15%,3%,-4%
CCc1ccccc1NC(=O)CN(C)Cc1c(O)ccc2ccccc12,23%,14%,0.71µM*,-12%,2%,?
Cn1cnc(S(=O)(=O)N2CCCC(C(=O)NCc3ccc(F)cc3)C2)c1 (stereo not given),2%,/,7%,/,/,/
CC1CCCCC1NC(=S)NC(=O)c1cccs1 (stereo not given),-8%,-12%,22µM*,-7%,1%,-20%
COc1ccc(S(=O)(=O)Cc2ccc(C(=O)NCc3ccccn3)o2)cc1,-21%,-7%,35µM*,-1%,2%,-3%
CCC1(c2ccccc2)NC(=O)N(CC(=O)NCc2ccccc2OC)C1=O (stereo not given),7%,6%,1%,4%,3%,3%
CC(=O)Nc1ccc(CN2CCN(CC=C(C)C)C(CCO)C2)cc1 (stereo not given),7%,-2%,1%,5%,-6%,1%
CCC(=O)Nc1ccccc1-c1nc2ccccc2n(CC(=O)c2ccc(C)c(C)c2)c1=O,-1%,/,-10%,/,/,/
O=C(O)c1ccc(CN2C(=O)c3cccc4c([N+](=O)[O-])ccc(c34)C2=O)cc1,3%,1%,18µM*,-14%,0%,6%
O=C(COC(=O)C1CC2C=CC1C2)NCc1ccco1 (stereo not given),2%,-10%,50µM*,-4%,1%,5%
CN(C1CCCCC1)S(=O)(=O)c1ccc2c(c1)c(=O)c(C(=O)NCc1ccccc1Cl)cn2C,-13%,/,6%,/,/,/
SMILES,TbPYK inhibitor,NS1 inh,Sm TGR block,FBPA Giardia inh,LmPK inhibitor,RE007 growth inh
COC(=O)N1C(=O)[C@@](c2ccccc2)(C2CCCCC2)N1C(=O)OC,1%,-18%,13µM*,-13%,-8%,5%
S=c1nc[nH]c2c1ncn2-c1ccccc1,0%,/,/,/,/,21%
O=C(Nc1nnc(-c2ccco2)s1)c1ccccc1,-7%,-50%,25µM*,-7%,-19%,-11%
CCCN1C(=O)SC(CC(=O)Nc2ccccc2)C1=O (stereo not given),3%,-104%,1%,1%,-2%,3%
COc1cc(C2C(C#N)=C(N)Oc3cc(C)n(Cc4ccccn4)c(=O)c32)cc2c1OCO2 (stereo not given),/,6%,-17%,6%,7%,/
Cc1ccc2c(c1)COc1c3ccc(C(=O)N4CCCCC4)cc3nn1-2,-12%,-10%,-8%,6%,-25%,-21%
O=C(C1=C[C@@H](c2ccc(C(F)(F)F)cc2)C[C@@H](OCc2ccc(CO)cc2)O1)N1CCN(Cc2ccccc2)CC1,-4%,-5%,35µM*,-5%,11%,21%
Cc1ccc(Cc2cnc(NC(=O)C3Cc4ccc(C)cc4C(=O)O3)s2)cc1 (stereo not given),-6%,/,3%,/,/,/
COc1ccc(-c2noc(CC(=O)N(C)c3cccc(C)c3)n2)cc1,0%,/,2%,/,/,/
NS(=O)(=O)c1ccc(NC(=S)NC(=O)c2ccc3c(c2)OCO3)cc1,-6%,10%,-5%,?,2%,11%
COc1ccccc1NC(=O)c1oc2ccccc2c1NC(=O)Cc1ccccc1,-17%,/,1%,/,/,/
CN(C(=O)CSc1nnc(COc2ccccc2)o1)c1ccccc1,3%,/,-23%,/,/,/
COc1cc(CC2C(=O)Nc3ccccc32)cc(C)c1O (stereo not given),-6%,5%,40µM*,-3%,0%,-4%
O=C(CNC(=O)c1ccccc1F)N/N=C\C=C\c1ccccc1,-1%,10%,22µM*,/,-7%,-3%
COc1cc(C2NC(=O)NC(O)(C(F)(F)F)C2C(=O)c2ccc(Cl)cc2)ccc1O (stereo not given),1%,1%,?,/,2%,11%
CCc1ccc2oc(-c3cc(N)ccc3Cl)nc2c1,-3%,-58%,3%,-9%,-28%,16µM*
Oc1ccc2ccccc2c1/C=N/Nc1ccccc1,2%,-4%,50µM*,?,1%,89%
COc1ccc(S(=O)(=O)n2nc(OC(C)=O)cc2N(C(C)=O)C(C)=O)cc1,-4%,4%,22µM*,13%,-1%,11%
O=C(O)/C=C/c1ccc([N+](=O)[O-])o1,-9%,/,28µM*,-6%,7%,-6%
